Screening results: PubChem, National Center for Advancing Translational Sciences (NCATS)
AmpC det inh: blocks E. coli AmpC beta-lactamase in presence of detergent; P00811; purified AmpC, nitrocefin hydrolysis with detergent; Potency, µM (series often up to 28.7 µM), without a hit: at the top dose activity change, negative = inhibition; 71,000 tested, 0.09% active; AID 584; active means well fitted curve in the direction sought with a large enough effect; inconclusive means small, poorly fitted or top-dose-only effect; further: on the % scale 0 is the no-effect control and ±100 the full control effect
Target sequence (P00811 whole entry, looked up): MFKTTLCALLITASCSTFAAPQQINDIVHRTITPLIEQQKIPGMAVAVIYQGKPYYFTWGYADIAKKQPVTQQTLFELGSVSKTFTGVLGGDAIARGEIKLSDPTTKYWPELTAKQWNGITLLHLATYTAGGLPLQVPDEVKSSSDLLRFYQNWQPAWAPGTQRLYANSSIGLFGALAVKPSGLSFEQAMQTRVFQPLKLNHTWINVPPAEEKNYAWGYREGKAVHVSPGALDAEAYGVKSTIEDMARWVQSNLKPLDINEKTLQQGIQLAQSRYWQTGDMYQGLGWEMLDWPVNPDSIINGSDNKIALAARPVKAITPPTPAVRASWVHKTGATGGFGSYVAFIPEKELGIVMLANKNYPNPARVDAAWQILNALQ
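E. coli AmpC (5.3 nM) in 20 mM phosphate pH 7.0 with 0.01% Triton X-100, preincubated 15 min RT with compound; nitrocefin (2 uL of 800 uM stock) hydrolysis followed by 480 nm absorbance every 20 s over 4 min.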
AmpC nodet inh: inhibitors of E. coli AmpC beta-lactamase without detergent | P00811 | AmpC nitrocefin hydrolysis, absorbance 480 nm, no detergent | Potency, µM (top dose mostly 28.7 µM), inactives show at the highest dose activity change, negative = inhibition | 71,000 tested, 1.8% active; further: % of control where 0% means no effect
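Enzyme, pH 7.0 phosphate. Compound titrations were pre-incubated with AmpC for 15 min at room temperature before nitrocefin (stock 800 uM) addition; product formation was recorded at 480 nm every 20 s for 4 min.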
Prx2 Sm inh: inhibitors of Schistosoma mansoni peroxiredoxin 2; S. mansoni Prx2 activity coupled to TGR/GSH (TGR is thioredoxin glutathione reductase), NADPH fluorescence loss, qHTS; Potency, µM; 65,000 tested, 0.07% active
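Prx2 activity was followed as the loss of NADPH fluorescence (ex 365/em 450 nm), read every 30 sec for 8 min after H2O2 start. The enzyme mix (50 nM Prx2, 25 nM TGR, GSH, NADPH; pH 7.4 phosphate buffer) was incubated with compound for 15 min at room temperature first.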
LT uptake inh: blocks cellular internalization of anthrax lethal toxin; AID 912; Cells, anthrax lethal toxin internalization, FRET ratio (460/530); Potency, µM (top dose mostly 40 µM), without a hit: at the highest dose activity change, negative = inhibition, hits mostly inhibitors; 70,000 tested, 0.67% active; further: on the % scale 0 is the no-effect control and ±100 the full control effect; nearly all actives have a fitted effect of over 50% in size
* hit, by the source's call; u = inconclusive; x = not tested or not shown; ! = not active in a repeat; [ ] = dose if it differs, or a comment. Compounds with a hit are over-represented: about 2.4% of the library has one in this group of screens. Unless noted, the call rests on the fitted dose curve. Potency means the concentration at half of the fitted maximal effect.

SMILES	AmpC det inh	AmpC nodet inh	Prx2 Sm inh	LT uptake inh
CN(C)CCn1nnnc1SCC1=C(C(=O)O)N2C(=O)[C@@H](NC(=O)Cc3csc(N)n3)[C@@H]2SC1	-4%[12.8 µM]	0%[12.8 µM]	>57	-13%[3.58 µM]
CCc1ccccc1S(=O)(=O)Cc1ccc(C(=O)NCc2ccc3c(c2)OCO3)o1	6%	4µM*[single pt active]	>57	u
Oc1ccc(CNc2ccccc2)c2cccnc12	20%	13µM*[single pt active]	15*	5%
CCN1CCN(C(=O)C2CC(c3ccc(F)cc3)=NO2)CC1 (centres undefined)	13%	4µM*[single pt active]	>57	-7%
O=C(Cn1c(=O)oc2cc(S(=O)(=O)N3CCCC3)ccc21)NCc1ccccn1	12%	4µM*[single pt active]	>57	-4%
C[C@]12CC[C@H](O)C[C@@H]1CC[C@H]1[C@H]2CC[C@]2(C)[C@H](C(=O)CO)CC[C@@H]12	0%	19%	>57	u
CC(=O)O[C@H]1C2=CO[C@H](C)[C@H]3[C@H]4C5=C([C@H](O)[C@H]6O[C@@H]6C5=O)[C@H](O[C@H]4C)[C@@]23C(=O)[C@H]2O[C@@H]21	x	x	x	-2%[8 µM]
O=C(O)COc1ccc(C(=O)Cc2ccc3c(c2)OCCCO3)c(O)c1	-1%	-11%	>57	-7%
CC(C)(C)OC(=O)[C@H]([C@@H]1N[C@@H](C(=O)O)C(C)(C)S1)N1C(=O)c2ccccc2C1=O	-4%[5.75 µM]	2%[5.75 µM]	>57	u
CCC(c1nnnn1Cc1cccs1)N1CCN(c2nc3ccccc3s2)CC1 (centres undefined)	8%	36%	>57	10µM*
Cn1nnnc1SCC1=C(C(=O)O)N2C(=O)[C@@H](NC(=O)[C@@H](O)c3ccccc3)[C@@H]2SC1	-3%[12.8 µM]	-18%[12.8 µM]	>57	0%[3.58 µM]
COc1ccccc1N1CCN(Cc2cc(Br)c(O)c3ncccc23)CC1	17%	2.5µM*[single pt active]	>57	u
c1ccc(CCCN2CCN(CCOC(c3ccccc3)c3ccccc3)CC2)cc1	0%	70%	>57	25µM*
CCN(CCNC(=O)CC1Oc2ccccc2NC1=O)c1ccccc1 (centres undefined)	13%	4µM*[single pt active]	>57	0%
Cn1c(=O)c(=O)n(C)c2cc(S(=O)(=O)N3CCOCC3)ccc21	-2%	-16%	>57	-7%
C=C1CC[C@@H]2O[C@]2(C)CC[C@@H]2[C@H]1CC2(C)C	-2%	117%	>57	u
CN1c2cc3c(cc2N=C(c2ccc(C(=O)O)cc2)c2ccccc21)C(C)(C)CCC3(C)C	x	x	x	10µM*
COc1ccc(S(=O)(=O)Cc2ccc(C(=O)N3CCN(Cc4ccccc4)CC3)o2)cc1	12%	109%	>57	-11%
Cc1ccc(S(=O)(=O)N[C@H]2COC(=O)C/C=C\[C@H](C)[C@@H](NS(=O)(=O)c3ccc(C)cc3)COC(=O)C/C=C\[C@@H]2C)cc1	x	x	x	0%[8 µM]
CC1CCCCN1CCNC(=O)CC1Oc2ccccc2NC1=O (centres undefined)	13%	2.5µM*[single pt active]	>57	u
C=CCCC	11%	4%	x	2%
COc1ccc([C@@H]2OC[C@]3(COC(C)=O)[C@H](C)C=C(C)[C@@H]2[C@H]3C)cc1	0%	58%	>57	u
O=c1[nH]c(=O)n([C@H]2C[C@H](O)[C@H](CO)O2)cc1/C=C\Br	1%	11%	>57	4%
CCOC(=O)N1CCC(NC(=O)c2ccc(CS(=O)(=O)c3ccc(OC)cc3)o2)CC1	13%	4µM*[single pt active]	>57	7%
Oc1ccc(CN2CCN(Cc3ccccc3)CC2)c2cccnc12	2%	8%	>57	u
SMILES	AmpC det inh	AmpC nodet inh	Prx2 Sm inh	LT uptake inh
O=C(O)CCCCCC[C@@H]1C(=O)NC(=O)N1CC[C@@H](O)C1CCCCC1	-2%	-2%	>57	3%
Cn1c(C(=O)Nc2ccc3c(c2)OCCO3)cc2c(=O)n(C)c3ccccc3c21	13%	70%	>57	u
c1ccc2c(-n3ccnc3)nc(-c3ccoc3)nc2c1	4%	14%	>57	u
N#CCBr	8%	-5%	x	-5%
CCCCCCNC(=O)c1c(O)c2ccccc2[nH]c1=O	2%	13µM*	>57	22%
N#C/C(=C\c1ccc(O)c(O)c1)C(=O)NCCCc1ccccc1	-2%	0.2µM*!	>57	u
COc1ccc(Cl)cc1-c1nc(-c2ccc(Br)o2)no1	13%	3.2µM*[single pt active]	>57	-8%
CCS(=O)(=O)N1CCC[C@H]2CN3CCc4cc(OC)ccc4[C@@H]3C[C@@H]21	0%	26%	>57	0%
O=C(Nc1ccc2oc(-c3ccccc3F)nc2c1)c1ccc2c(c1)OCCO2	-3%	34%	>57	10µM*
Nc1nc2c(s1)CC(c1ccccc1)CC2 (centres undefined)	8%	7.9µM*	>57	4%
CCc1c2c(nc3c(C(C)C)cccc13)-c1cccc(=O)n1C2	-6%	161%	>57	u
CCN(CC)CCCC(C)n1c(-c2ccccc2)nc2c(NCc3ccccc3)nc(C)nc21 (centres undefined)	9%	123%	x	u
Cn1c(Cn2c(=O)sc3ccccc32)nnc1SCC(=O)N1CCCC1	27%	4µM*[single pt active]	>57	29%
Cc1ccccc1C1CC(c2ccc(Br)cc2)Nc2nc(N)nn21 (centres undefined)	12%	97%	>57	-15%
Cc1ccc(-c2nnn(CC(=O)Nc3ccc(S(=O)(=O)N4CCC(C)CC4)cc3)n2)cc1	6%	13µM*	>57	-25%
COc1cccc(NC(=O)c2oc3ccccc3c2NC(=O)C(C)(C)C)c1	5%	11%	>57	13µM*
CN(CC(=O)NC1CCCCCCC1)S(=O)(=O)c1cccc2cccnc12	3%	4µM*[single pt active]	>57	-9%
Cn1c(=O)c2c(nc(/C=C\c3cccc(Cl)c3)n2C)n(C)c1=O	0%	12%	>57	-3%
Cc1ccc2c(c1)NC(=O)C(CC(=O)NC1CCCCC1C)O2 (centres undefined)	13%	4µM*[single pt active]	>57	-5%
CCCC[C@@H]1C[C@H]1C(NP(=O)(c1ccccc1)c1ccccc1)c1ccc(Cl)cc1 (some centres undefined)	-6%	21%	>57	-22%
NC(=O)c1cccc2c1C(=O)N(C1CCCCC1)C2	13%	4µM*[single pt active]	>57	-7%
CCN(CC)CCCNC(=O)c1cc2c(-c3ccc(Cl)cc3)nn(C)c2s1	14%	4µM*[single pt active]	>57	2.5µM*
COC(=O)C1=C(C)NC2=C(C(=O)CC(C)(C)C2)C1c1cccc(C)n1 (centres undefined)	11%	0%	>57	28%
COc1ccc(S(=O)(=O)Cc2ccc(C(=O)NC(C)C)o2)cc1	5%	9%	>57	0%
Cc1ccc2nc(NC(=O)C3CCCN(S(=O)(=O)c4cccnc4)C3)sc2c1 (centres undefined)	13%	4µM*[single pt active]	>57	-30%
COc1ccc(OC)c(-c2cc(C(=O)Nc3c(C)n(C)n(-c4ccccc4)c3=O)no2)c1	-2%	36%	7.1*	-6%
CCc1c(C)nc2cc(-c3ccc(OC)c(OC)c3)nn2c1N1CCCC1	-4%	133%	>57	-20%
C[C@H](CC(C#N)(c1ccccc1)c1ccccc1)N1CCCCC1	-1%[5.75 µM]	18%[5.75 µM]	>57	-13%[8 µM]
COc1ccc(OC)c(NC(=O)Nc2nnc(N3CCC(C)CC3)s2)c1	11%	4µM*[single pt active]	>57	u
CCOC(=O)C1CCCN(c2c(NCc3ccco3)c(=O)c2=O)C1 (centres undefined)	14%	4µM*[single pt active]	>57	3%
